Test results as given in PubChem BioAssay.
A number with no mark means an inactive call.

Test: growth modulation of vineyard yeast isolate – strain RM11-1a, OD600, basal, 24 h, primary screen (AID 1177);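 further: cultures grown under basal conditions with no added stressor; test concentration not given here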
Details: S. cerevisiae RM11-1a growth, OD600, 24 h; higher = more signal, called active from +8 up or from −8 down
CCOC(=O)C[C@H]1[C@H](OC(=O)c2ccc(C(=O)c3ccccc3)cc2)[C@@H](NC(=O)c2ccccc2)c2cc(OCCCO)ccc2N1C(=O)Cc1ccc(OC)cc1 gave a z-score of 0.17.
Work on COCCOC(=O)N1C(=O)[C@@]2(c3cc(C#CCNC(N)=O)ccc31)[C@H](C(=O)Nc1nc3ccccc3s1)[C@H]1C(=O)O[C@H](c3ccccc3)[C@H](c3ccccc3)N1[C@@H]2c1ccc(OCCO)cc1 yielded a z-score of 1.41.
CC(C)OC(=O)C=C1C[C@@H](c2ccccn2)O[C@@H](c2ccccn2)O1 gave a z-score of -0.391.
COC(=O)C(CC#Cc1ccc2c(c1)[C@]1(C(=O)N2)[C@H](c2ccc(OCCO)cc2)N2[C@H](c3ccccc3)[C@H](c3ccccc3)OC(=O)[C@H]2[C@@H]1C(=O)N1CCc2cc(OC)c(OC)cc2C1)C(=O)OC gave a z-score of 2.97.
COc1ccc([Si](C)(C)[C@H]2[C@H](CC(=O)N3Cc4ccccc4C[C@H]3CO)O[C@@]3(C(=O)N(Cc4cccc(N5CCC5=O)c4)c4ccccc43)[C@@H]2C)cc1 showed a z-score of 2.58.
In the case of COCCCNC(=O)[C@]1(CCC(=O)OC(C)(C)C)N=C(c2ccc(OCCCO)cc2)O[C@@H]1c1ccccc1CN=[N+]=[N-], the z-score is reported as -0.123.
With COCCOC(=O)N1C(=O)[C@@]2(c3cc(C#CCC(C(=O)OC)C(=O)OC)ccc31)[C@H](c1ccccc1OCCO)N1[C@H](c3ccccc3)[C@H](c3ccccc3)OC(=O)[C@H]1[C@@H]2C(=O)NC[C@H](O)c1ccccc1 the z-score was 2.84.
Compound O=C1c2ccccc2[C@](Cc2ccccc2I)(C(=O)NCC(F)(F)F)[C@H](c2ccc(CO)cc2)N1Cc1ccccc1Cl has a z-score of -0.838.
In the case of COc1cc2c(cc1O)C(c1cccs1)N(C)CC2 (stereo not given), the z-score is reported as -0.225.
With C=C[C@@H](COC(=O)OC(C)(C)C)N(Cc1ccc(OC)cc1)S(=O)(=O)c1ccc(Br)cc1 the z-score was 0.378.
With CCS[C@H]1[C@@H](C(=O)O)[C@H](c2ccc(C)cc2)N(S(=O)(=O)c2ccc(C)cc2)[C@@H]1CC the z-score was -0.0137.
CN1C(=O)C2C=CC(C(O)C#Cc3ccccc3)N(N3CCCCC3)C2C1=O (stereo not given) showed a z-score of -0.0362.
With O=C1O[C@H](c2ccccc2)[C@H](c2ccccc2)N2[C@H]1[C@@H](C(=O)N1CCCCCCC1)[C@]1(C(=O)Nc3ccc(C#CCCO)cc31)[C@H]2c1ccccc1OCCO the z-score was 2.99.
CC(C)C(=C=CC[C@@H](O)c1ccc(OCCO)cc1)C[C@@H](O)COCc1ccccc1 showed a z-score of -2.
In the case of CCCC[C@H]1OB(O)C[C@H]2C1=C(COC)Cn1c(=O)n(-c3ccccc3)c(=O)n12, the z-score is reported as 0.523.
CCC[C@@H]1C[C@@]1(CCC)[C@@H](NS(=O)(=O)c1cccc2cccnc12)c1ccc(Cl)cc1 gave a z-score of 1.24.
Work on [N-]=[N+]=Nc1ccccc1[C@@H]1OC(c2ccc(OCCCO)cc2)=N[C@]1(CCS(=O)(=O)c1ccccc1)C(N)=O yielded a z-score of -0.0594.
Compound COC(=O)[C@@]1(Cc2ccc(F)cc2)[C@H]2c3cc(C(=O)N(C)C)n(Cc4ccc(Cl)c(C(F)(F)F)c4)c3C[C@H]2CN1C(=O)c1ccccc1 has a z-score of -0.285.
In the case of CO[C@H]1O[C@H](CO)[C@@H](OC(=O)Nc2ccc(Oc3ccccc3)cc2)[C@H](OC(=O)Nc2ccc3c(c2)OCO3)[C@H]1OC(=O)Nc1ccc2c(c1)OCO2, the z-score is reported as 1.11.
Compound CC(C)=CCCC(C)=CC(O)C1C=CC2C(=O)N(C)C(=O)C2N1Nc1ccccc1 (stereo not given) has a z-score of 0.938.
Work on CCOC(=O)C[C@H]1[C@H](OC(=O)c2ccc(-c3ccccc3)cc2)[C@@H](NC(=O)Cc2ccc(OC)cc2)c2cc(OCCCO)ccc2N1C(=O)c1ccccc1 yielded a z-score of 0.87.
Compound CC(C)C[C@@H]1NC(=O)[C@@H]2C[C@H](C(=O)NCc3ccc(F)cc3)[C@H](c3cccc(OCCO)c3)N2C1=O has a z-score of -0.694.
Compound NC(=O)NCC#Cc1ccc2c(c1)[C@]1(C(=O)N2)[C@H](c2ccccc2OCCO)N2[C@H](c3ccccc3)[C@H](c3ccccc3)OC(=O)[C@H]2[C@@H]1C(=O)Nc1nc2ccccc2s1 has a z-score of 2.16.
With C=C(CCCC)/C(=C/C[C@@H](OC(=O)c1ccncc1)c1ccc(OCCO)cc1)c1cc(C(=O)OC)ccc1OC the z-score was 0.826.
With C=C(C)[C@@H]1CC=C(C(O)C2C=CC3C(=O)N(C)C(=O)C3N2Nc2ccccc2)CC1 (stereo not given in full) the z-score was 1.45.
